Measured values as given in PubChem BioAssay AID651821 (The Scripps Research Institute Molecular Screening Center, 2012).
In all, about 370,000 compounds went through this assay and about 4,700 (1.3%) were called active. This is one part of a sample in which actives are shown more often than they occur. Values without a mark were called inactive.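 Rule for the calls: active = inhibition above the plate cutoff, the mean of all test compounds on that plate plus 3 SD (cut at about 35% in these data); inactive = the rest.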

Assay: small molecules binding CAG repeat RNA – biochemical, fluorescence, primary screen (AID 651821);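 note: 0% = DMSO alone and 100% = 100 µM mitoxantrone as full dye displacement; higher means more dye released from RNA so lower well fluorescence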
Conditions: r(CAG) RNA repeat, TO-PRO-1 dye displacement fluorescence; at 3 µM; active compounds read high

Row | SMILES | inhibition
1 | CC(=O)Nc1ccc(NC(=O)c2ccc3c(c2)C(=O)N(c2ccccc2C)C3=O)cc1 | -2.08%
2 | COC(=O)c1ccc2nc(-c3ccc(OC)c(OC)c3)c(Cc3ccccc3)n2c1 | 9.92%
3 | Cc1[nH]nc2c1C(c1ccc(Br)cc1)NC2=O (centres undefined) | 2.38%
4 | CCOC(=O)[C@]12CCCC3=C1N(CCC3)C(=O)[C@@H](CC(=O)NCc1cccs1)C2 | -1.37%
5 | CC[C@@H](C)[C@H](NC(=O)CCc1c(C)c2cc3c4c(oc3c(C)c2oc1=O)CCCC4)C(=O)O | 36.8% (active)
6 | COc1ccc(NC(=O)CSCc2ccc([N+](=O)[O-])cc2)cc1OC | -1.63%
7 | COc1ccc(CCNC(=O)CN2CCC(n3nnc4cc(F)ccc43)CC2)cc1OC | -9.88%
8 | Cc1ccccc1NC(=O)Cn1nnc(-c2ccccc2F)n1 | 0.27%
9 | CC1CCCCN1S(=O)(=O)c1ccc(S(=O)(=O)N(CC(=O)Nc2ccccc2)Cc2cccs2)cc1 (centres undefined) | 2.51%
10 | CN1CCCCC(NC(=O)C(C)(C)C)C1=O (centres undefined) | 2.33%
11 | CC(=O)c1ccc(Nc2nc(C(N)c3ccccc3)cs2)cc1 (centres undefined) | 6.98%
12 | COC(=O)[C@H](C(C)C)N(CCc1cn(Cc2ccccc2)nn1)S(=O)(=O)c1ccc(F)cc1Br | 3.36%
13 | COC(=O)N1Cc2ccnnc2CC1c1ccccc1Br (centres undefined) | 3.21%
14 | O=C(Nc1ccccc1)Nc1nc2ccccc2s1 | 41.3% (active)
15 | CCn1c(SCC(=O)N/N=C/c2ccccc2OCC(=O)O)nnc1-c1ccc(C(C)(C)C)cc1 | 18.1%
16 | COc1ccc(-c2cc(=O)oc3cc(OCC(=O)N(C)C4CCS(=O)(=O)C4)ccc23)cc1 (centres undefined) | -1.96%
17 | CCN(CC(=O)NCc1cccs1)C(=O)c1cccc(S(=O)(=O)Nc2ccccc2OC)c1 | -2.88%
18 | Cc1nc(C(F)(F)F)ccc1C(=O)N1CCC1(C)C(=O)NS(=O)(=O)c1ccccc1 (centres undefined) | 4.76%
19 | COC(=O)[C@H](C(C)C)N(CCCc1cn(Cc2ccccc2)nn1)S(=O)(=O)c1ccc(F)cc1Br | 2.97%
20 | Cc1ccc(Cn2c(SCC(=O)N/N=C/c3ccccc3OCC(=O)O)nc3ccccc32)cc1 | 50% (active)
21 | Cc1cc(C)cc(OCC(=O)NCc2cc(C)nc3ccccc23)c1 | -3.64%
22 | CC(=O)c1ccc(NC(=O)C2CC(=O)Nc3nc4ccccc4n32)cc1 (centres undefined) | 2.8%
23 | Cc1ccc(C(=O)Oc2coc(CSc3nnc(NC(=O)c4cccs4)s3)cc2=O)cc1C | 68.7% (active)
24 | O=C(CCC1CCN(C(=O)c2cccc(Cl)c2F)CC1)Nc1ccccc1 | -5.06%
25 | O=C(NCc1ccccc1)[C@H]1CCCN1C(=O)[C@@H]1CCCN1C(=O)c1ccc(Cl)cc1Cl | 1.95%
26 | COc1ccc(Br)cc1/C=N/Nc1ccc(S(=O)(=O)Nc2ccccc2C(=O)O)cc1[N+](=O)[O-] | 70.1% (active)
27 | O=C(N[C@H](C(=O)N1CCC[C@H]1C(=O)NCCc1ccccc1Cl)c1ccccc1)c1ccccc1 | 3.45%
28 | Cn1c2ccccc2c2cc(/C=C(\NC(=O)c3ccccc3)C(=O)NCC(=O)O)ccc21 | 35.8% (active)
29 | C=CCOc1cccc(C2C(C(=O)c3ccc(C)o3)=C(O)C(=O)N2c2nnc(C)s2)c1 (centres undefined) | 6.27%
